Drawing on article PMC7862700, “An all-to-all approach to the identification of sequence-specific readers for epigenetic DNA modifications on cytosine”, this text covers binding signal for two sequences.

Common to all, as to experiment: DAPPL (digital affinity profiling via proximity ligation, sequencing); 10 mM Tris-HCl pH 7.5, 50 mM NaCl, 1 mM DTT, 4% glycerol, room temperature, 30 min; GST-TFs on glutathione beads, 16-mer random dsDNA library, 0.1% formaldehyde crosslink after washing; high values mean tight binding
One assay concerns the target T1, FLI1 (Homo sapiens, UniProt Q01543 1-452).
T1 sequence: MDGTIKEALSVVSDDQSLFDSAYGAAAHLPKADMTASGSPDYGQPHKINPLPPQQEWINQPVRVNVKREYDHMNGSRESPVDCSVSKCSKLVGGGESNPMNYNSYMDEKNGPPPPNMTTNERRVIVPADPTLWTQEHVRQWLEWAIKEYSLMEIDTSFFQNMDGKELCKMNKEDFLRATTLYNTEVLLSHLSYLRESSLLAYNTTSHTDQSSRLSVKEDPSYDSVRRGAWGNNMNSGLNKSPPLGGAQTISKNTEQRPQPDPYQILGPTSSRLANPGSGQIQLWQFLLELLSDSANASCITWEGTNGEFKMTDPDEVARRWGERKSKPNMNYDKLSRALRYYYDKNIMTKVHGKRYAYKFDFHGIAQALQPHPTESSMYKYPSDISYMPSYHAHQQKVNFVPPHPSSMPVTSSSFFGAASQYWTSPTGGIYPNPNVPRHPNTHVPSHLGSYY
As to conditions: protein: recombinant; tags: N-terminal GST; dsDNA, one strand shown. In short, it runs like this:
(§1)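 Each value of binding signal is a hexamer's read frequency for a factor divided by the same hexamer's frequency in the tag-only sample. Barcoded, bead-captured GST fusions of human transcription factors made in yeast were pooled with that sample and incubated with 200 nmole of a random double-stranded 16-mer DNA library in Tris/NaCl/DTT/glycerol buffer at room temperature for 30 min. Washing, 0.1% formaldehyde crosslinking, proximity ligation, PCR and Illumina NextSeq500 sequencing followed.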

In another assay the target is T2, ELK1 (Homo sapiens, UniProt P19419 1-428).
T2 sequence: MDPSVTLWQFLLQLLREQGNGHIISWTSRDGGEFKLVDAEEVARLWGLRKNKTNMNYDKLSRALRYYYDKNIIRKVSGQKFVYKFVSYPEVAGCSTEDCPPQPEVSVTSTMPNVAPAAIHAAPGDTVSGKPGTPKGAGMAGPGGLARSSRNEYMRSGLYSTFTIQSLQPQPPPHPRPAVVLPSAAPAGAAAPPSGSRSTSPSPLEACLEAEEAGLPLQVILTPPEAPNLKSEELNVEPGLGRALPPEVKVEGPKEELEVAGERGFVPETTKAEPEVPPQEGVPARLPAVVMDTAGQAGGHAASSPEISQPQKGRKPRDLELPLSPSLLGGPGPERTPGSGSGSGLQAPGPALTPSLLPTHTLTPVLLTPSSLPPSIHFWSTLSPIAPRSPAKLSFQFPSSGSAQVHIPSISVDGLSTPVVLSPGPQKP
As to conditions: protein: recombinant; tags: N-terminal GST; dsDNA, one strand shown. In short, it runs like this:
as §1

The next assay deals with T3, GABPA (Homo sapiens, UniProt Q06546 1-454).
T3 sequence: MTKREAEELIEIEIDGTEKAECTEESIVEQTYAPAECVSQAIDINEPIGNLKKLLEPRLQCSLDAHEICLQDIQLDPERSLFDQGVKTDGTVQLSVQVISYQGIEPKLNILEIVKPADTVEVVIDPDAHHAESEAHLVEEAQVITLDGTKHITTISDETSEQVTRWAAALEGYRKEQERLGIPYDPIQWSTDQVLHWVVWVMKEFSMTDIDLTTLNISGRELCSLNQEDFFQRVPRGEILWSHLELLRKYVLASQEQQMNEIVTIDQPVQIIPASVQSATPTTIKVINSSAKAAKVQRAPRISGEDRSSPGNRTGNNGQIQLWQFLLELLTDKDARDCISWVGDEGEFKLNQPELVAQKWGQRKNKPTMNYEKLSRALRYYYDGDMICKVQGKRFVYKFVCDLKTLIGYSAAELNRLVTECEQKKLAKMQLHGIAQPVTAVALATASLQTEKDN
The following applies: protein: recombinant; tags: N-terminal GST; dsDNA, one strand shown. The gist of the method: as §1

For another assay, the target named is T4, ERG (Homo sapiens, UniProt P11308 1-479).
T4 sequence: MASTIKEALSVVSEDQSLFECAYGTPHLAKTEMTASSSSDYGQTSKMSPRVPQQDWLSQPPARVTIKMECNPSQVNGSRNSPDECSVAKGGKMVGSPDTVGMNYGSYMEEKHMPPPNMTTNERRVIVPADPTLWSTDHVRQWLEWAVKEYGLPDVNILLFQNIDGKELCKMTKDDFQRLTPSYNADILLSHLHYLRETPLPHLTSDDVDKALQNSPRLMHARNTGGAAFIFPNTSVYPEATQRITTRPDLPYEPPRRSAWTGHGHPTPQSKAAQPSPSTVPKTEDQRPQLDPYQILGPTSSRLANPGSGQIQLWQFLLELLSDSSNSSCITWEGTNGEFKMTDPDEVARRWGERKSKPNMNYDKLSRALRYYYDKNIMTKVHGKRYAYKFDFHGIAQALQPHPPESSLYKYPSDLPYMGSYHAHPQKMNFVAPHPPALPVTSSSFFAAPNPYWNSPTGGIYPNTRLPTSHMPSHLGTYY
As to conditions: protein: recombinant; tags: N-terminal GST; dsDNA, one strand shown. In short, it runs like this: as §1

The target in another assay is ELF1 (Homo sapiens, UniProt P32519 1-619). The following applies: protein: recombinant; tags: N-terminal GST; dsDNA, one strand shown. In short, it runs like this:
as §1

The target in a further assay is SPI1 (Homo sapiens, UniProt P17947 1-270). The following applies: protein: recombinant; tags: N-terminal GST; dsDNA, one strand shown. In short, it runs like this:
as §1

Another assay has as its target T5, ELK3 (Homo sapiens, UniProt P41970 1-407).
T5 sequence: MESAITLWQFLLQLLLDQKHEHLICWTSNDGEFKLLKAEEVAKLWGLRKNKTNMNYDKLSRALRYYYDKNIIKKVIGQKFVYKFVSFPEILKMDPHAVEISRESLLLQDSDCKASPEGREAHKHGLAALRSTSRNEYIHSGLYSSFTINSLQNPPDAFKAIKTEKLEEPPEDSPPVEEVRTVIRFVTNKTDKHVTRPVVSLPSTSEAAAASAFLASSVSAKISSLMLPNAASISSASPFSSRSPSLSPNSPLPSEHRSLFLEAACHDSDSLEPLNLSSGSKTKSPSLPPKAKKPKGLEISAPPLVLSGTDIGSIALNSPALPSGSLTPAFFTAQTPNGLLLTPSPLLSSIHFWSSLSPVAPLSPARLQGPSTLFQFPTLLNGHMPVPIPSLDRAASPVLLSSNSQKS
The following applies: protein: recombinant; tags: N-terminal GST; dsDNA, one strand shown. The gist of the method:
as §1

A further assay has as its target ETV5 (Homo sapiens, UniProt P41161 1-510). The following applies: protein: recombinant; tags: N-terminal GST; dsDNA, one strand shown. The gist of the method: as §1
A further assay addresses HSF1 (Homo sapiens, UniProt Q00613 1-529). As to conditions: protein: recombinant; tags: N-terminal GST; chain copies: 3; dsDNA, one strand shown. In short, it runs like this:
as §1

For another assay, the target named is ELF4 (Homo sapiens, UniProt Q99607 1-663). The following applies: protein: recombinant; tags: N-terminal GST; dsDNA, one strand shown. The gist of the method:
as §1

The target in the next assay is T6, ELK4 (Homo sapiens, UniProt P28324-2 1-405).
T6 sequence: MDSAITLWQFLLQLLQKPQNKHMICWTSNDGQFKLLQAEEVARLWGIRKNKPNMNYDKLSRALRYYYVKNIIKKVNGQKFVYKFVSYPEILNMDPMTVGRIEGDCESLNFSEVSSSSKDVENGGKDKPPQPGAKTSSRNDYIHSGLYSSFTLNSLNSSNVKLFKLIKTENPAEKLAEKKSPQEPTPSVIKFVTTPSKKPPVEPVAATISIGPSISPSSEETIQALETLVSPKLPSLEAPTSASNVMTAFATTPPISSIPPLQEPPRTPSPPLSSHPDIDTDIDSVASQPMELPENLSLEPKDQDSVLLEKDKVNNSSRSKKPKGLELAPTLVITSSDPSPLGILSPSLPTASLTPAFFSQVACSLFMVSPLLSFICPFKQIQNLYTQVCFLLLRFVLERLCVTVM
The following applies: protein: recombinant; tags: N-terminal GST; dsDNA, one strand shown. The gist of the method: as §1

The target in the next assay is T7, ETV2 (Homo sapiens, UniProt O00321 1-342).
T7 sequence: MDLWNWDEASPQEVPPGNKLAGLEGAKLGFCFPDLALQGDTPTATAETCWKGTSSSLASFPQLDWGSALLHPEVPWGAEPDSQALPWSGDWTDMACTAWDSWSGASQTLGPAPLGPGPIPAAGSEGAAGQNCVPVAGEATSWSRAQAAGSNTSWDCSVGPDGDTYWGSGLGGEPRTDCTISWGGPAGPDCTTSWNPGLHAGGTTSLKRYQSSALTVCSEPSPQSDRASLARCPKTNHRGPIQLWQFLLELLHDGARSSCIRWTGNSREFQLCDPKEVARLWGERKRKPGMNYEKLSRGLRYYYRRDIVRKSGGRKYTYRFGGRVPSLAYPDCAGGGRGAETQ
The following applies: protein: recombinant; tags: N-terminal GST; dsDNA, one strand shown. The gist of the method:
as §1

For a further assay, the target named is CRX (Homo sapiens, UniProt O43186 1-299). As to conditions: protein: recombinant; tags: N-terminal GST; dsDNA, one strand shown. The gist of the method:
as §1

A further assay deals with ETV1 (Homo sapiens, UniProt P50549 1-477). As to conditions: protein: recombinant; tags: N-terminal GST; dsDNA, one strand shown. In short, it runs like this:
as §1

In the next assay the target is T8, EHF (Homo sapiens, UniProt Q9NZC4 1-300).
T8 sequence: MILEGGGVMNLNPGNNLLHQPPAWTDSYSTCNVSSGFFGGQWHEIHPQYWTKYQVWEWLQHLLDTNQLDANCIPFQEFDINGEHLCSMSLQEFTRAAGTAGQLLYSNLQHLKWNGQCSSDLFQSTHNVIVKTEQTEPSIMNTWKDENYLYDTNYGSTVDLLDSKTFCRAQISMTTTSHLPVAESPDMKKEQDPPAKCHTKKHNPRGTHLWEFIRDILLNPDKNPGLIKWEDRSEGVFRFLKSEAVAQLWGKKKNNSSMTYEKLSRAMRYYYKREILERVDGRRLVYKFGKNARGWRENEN
As to conditions: protein: recombinant; tags: N-terminal GST; dsDNA, one strand shown. In short, it runs like this:
as §1

For a further assay, the target named is SPIB (Homo sapiens, UniProt Q01892 1-262). The following applies: protein: recombinant; tags: N-terminal GST; dsDNA, one strand shown. In short, it runs like this: as §1
Another assay has as its target T9, FEV (Homo sapiens, UniProt Q99581 1-238).
T9 sequence: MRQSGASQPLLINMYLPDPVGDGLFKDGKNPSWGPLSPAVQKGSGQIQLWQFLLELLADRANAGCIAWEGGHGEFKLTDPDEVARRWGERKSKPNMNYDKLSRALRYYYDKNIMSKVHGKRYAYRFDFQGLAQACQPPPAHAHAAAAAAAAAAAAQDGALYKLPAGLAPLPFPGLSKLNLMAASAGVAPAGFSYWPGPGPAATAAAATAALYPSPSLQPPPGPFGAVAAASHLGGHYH
As to conditions: protein: recombinant; tags: N-terminal GST; dsDNA, one strand shown. In short, it runs like this:
as §1

Chain of ELF1 (P32519 whole entry): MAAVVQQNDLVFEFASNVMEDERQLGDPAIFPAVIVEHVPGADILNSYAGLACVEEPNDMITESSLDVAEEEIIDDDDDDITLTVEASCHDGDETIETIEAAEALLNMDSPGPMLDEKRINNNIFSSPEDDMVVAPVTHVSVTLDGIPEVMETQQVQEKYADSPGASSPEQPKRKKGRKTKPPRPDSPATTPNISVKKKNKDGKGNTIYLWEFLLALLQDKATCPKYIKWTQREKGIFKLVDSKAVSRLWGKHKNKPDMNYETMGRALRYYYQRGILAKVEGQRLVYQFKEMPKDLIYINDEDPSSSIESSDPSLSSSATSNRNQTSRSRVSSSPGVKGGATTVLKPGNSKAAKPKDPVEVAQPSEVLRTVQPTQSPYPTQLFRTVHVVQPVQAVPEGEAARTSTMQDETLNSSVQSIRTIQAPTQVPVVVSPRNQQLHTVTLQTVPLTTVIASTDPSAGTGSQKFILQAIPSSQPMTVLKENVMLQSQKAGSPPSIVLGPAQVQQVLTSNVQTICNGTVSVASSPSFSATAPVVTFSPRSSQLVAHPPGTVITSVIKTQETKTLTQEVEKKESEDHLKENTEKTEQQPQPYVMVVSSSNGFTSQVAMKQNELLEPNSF
Chain of ELF4 (Q99607 whole entry): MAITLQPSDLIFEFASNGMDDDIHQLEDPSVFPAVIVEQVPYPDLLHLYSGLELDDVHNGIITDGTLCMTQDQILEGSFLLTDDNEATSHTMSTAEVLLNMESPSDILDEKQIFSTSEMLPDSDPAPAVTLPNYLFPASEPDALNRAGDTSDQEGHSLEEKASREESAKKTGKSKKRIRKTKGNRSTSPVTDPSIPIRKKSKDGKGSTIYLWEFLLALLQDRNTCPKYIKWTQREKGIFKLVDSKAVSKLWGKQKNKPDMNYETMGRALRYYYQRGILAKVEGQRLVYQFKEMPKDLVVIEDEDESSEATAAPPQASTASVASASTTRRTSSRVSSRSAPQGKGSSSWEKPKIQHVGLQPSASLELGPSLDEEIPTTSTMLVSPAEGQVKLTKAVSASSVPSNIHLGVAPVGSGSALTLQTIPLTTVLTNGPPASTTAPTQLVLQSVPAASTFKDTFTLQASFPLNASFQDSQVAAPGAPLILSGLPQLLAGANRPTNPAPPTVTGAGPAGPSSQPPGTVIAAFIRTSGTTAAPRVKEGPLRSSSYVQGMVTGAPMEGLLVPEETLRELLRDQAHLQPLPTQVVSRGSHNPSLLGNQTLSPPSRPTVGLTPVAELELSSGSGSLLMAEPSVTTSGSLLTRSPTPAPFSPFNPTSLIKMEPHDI
Chain of CRX (O43186 whole entry): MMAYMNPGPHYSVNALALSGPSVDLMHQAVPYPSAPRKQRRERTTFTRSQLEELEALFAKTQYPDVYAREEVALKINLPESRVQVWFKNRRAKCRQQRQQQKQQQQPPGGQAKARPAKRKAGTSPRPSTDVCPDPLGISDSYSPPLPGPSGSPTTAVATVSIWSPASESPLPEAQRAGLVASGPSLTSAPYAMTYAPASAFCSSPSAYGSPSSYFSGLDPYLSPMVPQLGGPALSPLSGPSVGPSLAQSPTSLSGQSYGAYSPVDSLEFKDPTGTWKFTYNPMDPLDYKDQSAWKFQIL
Chain of HSF1 (Q00613 whole entry): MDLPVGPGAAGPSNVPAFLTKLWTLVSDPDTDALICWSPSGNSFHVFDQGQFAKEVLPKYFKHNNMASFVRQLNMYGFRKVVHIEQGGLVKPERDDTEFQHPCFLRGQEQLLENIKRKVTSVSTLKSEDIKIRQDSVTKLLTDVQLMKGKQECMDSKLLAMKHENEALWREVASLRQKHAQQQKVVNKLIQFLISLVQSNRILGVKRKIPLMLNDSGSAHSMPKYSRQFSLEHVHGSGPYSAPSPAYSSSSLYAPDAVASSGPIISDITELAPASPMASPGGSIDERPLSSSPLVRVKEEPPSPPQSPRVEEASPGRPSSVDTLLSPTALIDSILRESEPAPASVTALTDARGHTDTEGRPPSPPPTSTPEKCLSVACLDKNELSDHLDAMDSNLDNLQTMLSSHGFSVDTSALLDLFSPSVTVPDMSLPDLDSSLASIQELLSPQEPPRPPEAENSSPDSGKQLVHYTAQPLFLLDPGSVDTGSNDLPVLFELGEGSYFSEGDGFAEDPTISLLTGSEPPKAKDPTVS
Chain of ETV5 (P41161 whole entry): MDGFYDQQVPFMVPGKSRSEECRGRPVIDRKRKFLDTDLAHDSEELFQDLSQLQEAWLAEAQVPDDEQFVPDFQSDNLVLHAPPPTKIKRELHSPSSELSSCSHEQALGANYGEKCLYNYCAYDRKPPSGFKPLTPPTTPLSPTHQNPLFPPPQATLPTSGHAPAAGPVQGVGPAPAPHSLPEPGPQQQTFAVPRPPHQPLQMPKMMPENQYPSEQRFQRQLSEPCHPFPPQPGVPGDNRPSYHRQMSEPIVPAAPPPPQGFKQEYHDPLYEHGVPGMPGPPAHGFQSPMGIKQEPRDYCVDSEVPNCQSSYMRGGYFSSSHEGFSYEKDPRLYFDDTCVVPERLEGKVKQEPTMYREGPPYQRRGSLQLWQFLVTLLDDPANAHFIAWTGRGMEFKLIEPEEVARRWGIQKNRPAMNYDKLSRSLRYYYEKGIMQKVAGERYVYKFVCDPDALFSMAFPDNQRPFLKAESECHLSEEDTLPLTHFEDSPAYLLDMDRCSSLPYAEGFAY
Chain of ETV1 (P50549 whole entry): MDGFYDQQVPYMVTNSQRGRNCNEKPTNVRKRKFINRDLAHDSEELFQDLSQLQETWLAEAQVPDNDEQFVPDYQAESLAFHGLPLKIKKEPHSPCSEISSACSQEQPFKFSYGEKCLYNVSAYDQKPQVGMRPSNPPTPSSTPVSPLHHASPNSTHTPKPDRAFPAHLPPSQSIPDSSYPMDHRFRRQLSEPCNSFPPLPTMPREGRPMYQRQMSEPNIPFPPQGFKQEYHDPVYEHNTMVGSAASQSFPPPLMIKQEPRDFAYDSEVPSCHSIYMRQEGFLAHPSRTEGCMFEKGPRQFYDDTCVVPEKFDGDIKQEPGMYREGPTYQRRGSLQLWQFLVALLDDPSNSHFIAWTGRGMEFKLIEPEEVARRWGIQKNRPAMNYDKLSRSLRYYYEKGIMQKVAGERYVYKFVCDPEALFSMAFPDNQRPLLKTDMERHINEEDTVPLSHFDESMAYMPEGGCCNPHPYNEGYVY
Chain of SPIB (Q01892 whole entry): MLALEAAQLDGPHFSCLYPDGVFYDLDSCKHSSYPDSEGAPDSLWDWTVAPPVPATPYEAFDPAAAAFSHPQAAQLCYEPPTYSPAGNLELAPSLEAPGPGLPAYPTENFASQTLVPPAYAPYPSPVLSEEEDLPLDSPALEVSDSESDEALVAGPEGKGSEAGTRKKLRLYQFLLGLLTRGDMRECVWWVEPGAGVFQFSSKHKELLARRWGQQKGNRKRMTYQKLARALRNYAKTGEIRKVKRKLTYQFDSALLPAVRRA

In the case of TATCAA, the binding signal is 1.1 fold enrichment (6-mer frequency, TF over GST control) with FLI1; 1.06 fold enrichment (6-mer frequency, TF over GST control) in the assay with ELK1; 1.13 fold enrichment (6-mer frequency, TF over GST control) with GABPA; 1.03 fold enrichment (6-mer frequency, TF over GST control) with ERG; 1.02 fold enrichment (6-mer frequency, TF over GST control) with ELF1; 1.02 fold enrichment (6-mer frequency, TF over GST control) with SPI1. Further, the binding signal in the assay with ELK3 was 1.02 fold enrichment (6-mer frequency, TF over GST control); with ETV5, 1.03 fold enrichment (6-mer frequency, TF over GST control); in the assay with HSF1, 1.01 fold enrichment (6-mer frequency, TF over GST control); with ELF4, 1.03 fold enrichment (6-mer frequency, TF over GST control); in the assay with ELK4, 1.09 fold enrichment (6-mer frequency, TF over GST control); with ETV2, 1.11 fold enrichment (6-mer frequency, TF over GST control). Moreover, the binding signal with CRX is 1.21 fold enrichment (6-mer frequency, TF over GST control); in the assay with ETV1, 1.01 fold enrichment (6-mer frequency, TF over GST control).
GTTATC: the binding signal with FLI1 is 1.12 fold enrichment (6-mer frequency, TF over GST control); with GABPA it was 1.07 fold enrichment (6-mer frequency, TF over GST control); with ERG, 1.1 fold enrichment (6-mer frequency, TF over GST control); in the assay with ELF1 it was 1.09 fold enrichment (6-mer frequency, TF over GST control); in the assay with EHF it was 1.12 fold enrichment (6-mer frequency, TF over GST control); with SPI1, 1.03 fold enrichment (6-mer frequency, TF over GST control). In addition, the binding signal in the assay with SPIB was 1.02 fold enrichment (6-mer frequency, TF over GST control); with ELK3, 1.22 fold enrichment (6-mer frequency, TF over GST control); with FEV, 1.05 fold enrichment (6-mer frequency, TF over GST control); in the assay with ETV5, 1.12 fold enrichment (6-mer frequency, TF over GST control); in the assay with HSF1 it was 1.03 fold enrichment (6-mer frequency, TF over GST control); in the assay with ELF4 it was 1.04 fold enrichment (6-mer frequency, TF over GST control). In addition, the binding signal was 1.22 fold enrichment (6-mer frequency, TF over GST control) with ELK4; 1.21 fold enrichment (6-mer frequency, TF over GST control) in the assay with ETV2; 1.24 fold enrichment (6-mer frequency, TF over GST control) with CRX.
